Bioassay records: PubChem, Broad Institute
NSD2 inh – inhibitors of human histone methyltransferase NSD2 | 310,000 tested, 0.54% active | AID 743445 | inhibition, % at 12.5 µM | NSD2 peptide methylation, AlphaScreen, 120 min; in the data active = inhibition above about 50%
MLL AF4-AF9 inh – blocks AF4 peptide binding to human AF9; P42568; AlphaScreen, biotin-AF4 peptide binding to FLAG-AF9; inhibition, % at 10 µM; 350,000 tested, 0.47% active; AID 651704;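 active = every replicate reaching a set inhibition limit, whatever the replicate mean, cut at about 25% in these data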;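 also: 0% = plate neutral control median and 100% = total signal loss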
Target sequence (P42568 whole entry, looked up): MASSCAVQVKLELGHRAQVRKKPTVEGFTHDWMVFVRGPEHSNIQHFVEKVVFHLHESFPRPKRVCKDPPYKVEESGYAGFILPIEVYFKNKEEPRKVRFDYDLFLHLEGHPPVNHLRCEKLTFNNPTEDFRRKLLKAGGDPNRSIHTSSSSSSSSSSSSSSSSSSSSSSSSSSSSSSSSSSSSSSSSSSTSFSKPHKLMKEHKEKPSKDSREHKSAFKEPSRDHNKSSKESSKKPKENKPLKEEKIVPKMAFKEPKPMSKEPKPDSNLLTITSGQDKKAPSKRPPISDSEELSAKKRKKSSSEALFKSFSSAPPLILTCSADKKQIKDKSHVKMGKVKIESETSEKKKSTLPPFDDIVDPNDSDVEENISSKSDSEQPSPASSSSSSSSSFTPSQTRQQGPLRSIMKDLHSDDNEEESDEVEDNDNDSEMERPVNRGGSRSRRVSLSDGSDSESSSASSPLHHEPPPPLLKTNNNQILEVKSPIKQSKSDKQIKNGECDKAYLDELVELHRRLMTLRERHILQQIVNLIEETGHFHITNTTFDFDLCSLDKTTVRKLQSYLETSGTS
PGC1a acetyl inh – lowers PGC1a acetylation signal in U2OS cells | AlphaScreen anti-acetyl-lysine; with virally co-expressed GCN5 acetyltransferase | inhibition, % at 15.6 µM | 350,000 tested, 0.17% active | AID 651687;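 active = every replicate shows inhibition of at least 40%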;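 also: 0% = neutral control wells and 100% = positive control wells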
Env fusion inh – inhibitors of HIV Env-mediated cell fusion. 360,000 tested, 1.1% active. inhibition, % at 12.3 µM. AID 651610. HeLa-JRFL Env/CEM21 cell fusion, luciferase;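 active = mean replicate inhibition score of at least 50 and every replicate individually at or above 50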;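 also: 0% = plate neutral controls and 100% = maraviroc near 300 nM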
INS-1E GSIS act – GLuc luminescence reporter in INS-1E cells, primary screen for activators of glucose-dependent secretion of insulin; AID 743287; 370,000 tested, 0.61% active; activation, % at 16.6 µM; INS-1E GLuc reporter insulin secretion, 2-3 h;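 active = lowest replicate activation of at least 40%, so every replicate reaches that level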;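 also: 0% = median of neutral control wells and 100% = median of IBMX positive control wells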
AlphaScreen art – AlphaScreen assay artifact in NSD2 counter-screen; AC35, µM (top dose mostly 10 µM), for inactives: at the top dose activity change, negative = signal loss; 1,500 tested, 9.4% active; shares compounds with NSD2 inh; AlphaScreen artifact counterscreen, preloaded methylated H4 peptide; call rule not given here
The depositor's hits bear a star; / = no result shown; [ ] = dose if it differs, or a comment. The list is not random: actives were taken first. Their share in the collection is about 2.1%.

SMILES	NSD2 inh	MLL AF4-AF9 inh	PGC1a acetyl inh	Env fusion inh	INS-1E GSIS act	AlphaScreen art
CC(=O)Nc1ccc(S(=O)(=O)/N=C2/NC(=O)/C(=C\c3ccco3)S2)cc1	54.7*	-3.3	-5.7	1.8	-0.1	-7.3%
Cc1ccc(OCc2cc(C(=O)N(C)CCc3nc4ccccc4[nH]3)no2)cc1C	5.7	1.0	-2.6	-1.6	-19.0	/
COc1ccc(NC(=O)N[C@H]2CC[C@@H](CC(=O)NC3CCC3)O[C@H]2CO)cc1	/	0.7	-2.7	2.8[16.7 µM]	-10.4	/
COc1ccc(/C=C2\N=C(C(C)(C)C)OC2=O)c(OC)c1	91.0*	0.8	2.1	-21.3	-10.1	-0.8%
O=C(O)CCc1ccc(-c2ccc(Cl)cc2)n1CC(=O)O	5.3	-1.2	-7.0	/	-5.2	/
CCOc1ccc(Nc2ccc3nonc3c2[N+](=O)[O-])cc1	3.8	-1.2	19.1	-0.7	1.9	/
O=C(O)c1cccc(-n2cccc2/C=C2\NC(=O)N(Cc3ccc(F)cc3)C2=O)c1	27.7	2.2	10.1	21.3	-11.9	/
Cc1ccc(C(=O)NC(=S)NNC(=O)c2ccccc2O)cc1	50.2*	-2.7	/	12.5	-17.8	-7.2%
COC(=O)C(C)(C)NC(=O)c1cccs1	124.3*	/	/	35.8	10.6	0.8%
COc1ccccc1Nc1nc(N2CCOCC2)nc(N2CCOCC2)n1	-7.3	3.6	-21.0	20.5	0.0	/
Cc1ccccc1-c1noc(C23CC4CC(CC(C4)C2)C3)n1	63.4*	/	3.7	-22.4	/	5.8%
O=C(/C=C/c1ccco1)Nc1ccccc1C(=O)O	73.3*	-13.1	-7.0	-51.4	3.4	-2.2%
CC(C)C1Nc2ccc(C(=O)O)cc2C2C=CCC21 (centres undefined)	58.2*	1.2	/	3.3	16.2	-5.0%
COc1cccc(NC2c3ccccc3C(=O)N2Cc2ccccc2Cl)c1 (centres undefined)	-0.9	10.9	0.5	35.7	-2.1	/
O=C1C=C(N(CCO)Cc2ccccc2)c2ccccc2C1=O	75.9*	/	1.3	/	/	-3.7%
COc1ccc(NS(=O)(=O)c2ccc3c(c2)[C@H]2C=CC[C@H]2[C@@H](c2ccc(C(=O)O)cc2)N3)cc1	54.6*	16.9	/	-3.8	-24.0	-10.7%
COCCN(C(=O)CCC(=O)Nc1ccccn1)C(C(=O)NC(C)C)c1ccc(C)cc1 (centres undefined)	59.7*	-1.2	-0.4	-7.6	39.1	-4.6%
Cc1noc(C)c1S(=O)(=O)Nc1ccc2c(c1)C(=O)N([C@@H](C)CO)C[C@@H](C)[C@H](CN(C)C(=O)Nc1ccc(C(F)(F)F)cc1)OCCCC[C@@H](C)O2	/	-1.9	-2.3	14.6[16.7 µM]	-2.2	/
Cc1noc(C)c1S(=O)(=O)N(C)C[C@@H]1OCCCC[C@@H](C)Oc2ccc(NS(C)(=O)=O)cc2C(=O)N([C@H](C)CO)C[C@H]1C	/	-10.9	-4.2	-26.2[16.7 µM]	4.3	/
N#Cc1ccc(S(=O)(=O)NC[C@H]2O[C@@H](n3ccc(N)nc3=O)[C@H](O)[C@@H]2O)cc1	/	-0.9	/	17.2	20.1	/
COc1ccccc1-n1c(C)nnc1SCC(N)=O	4.3	/	/	16.4	/	/
CC(=O)NC1=NC(=O)/C(=C/c2cc(C)n(-c3cccc(C(=O)O)c3)c2C)S1	131.2*	-4.0	6.7	-101.0	-12.2	-11.3%
COc1ccccc1NC(=O)c1ccccc1NS(=O)(=O)N1CCCC1	83.0*	/	4.9	/	5.9	-3.5%
CCc1ccc(S(=O)(=O)Nc2cc(SCC(=O)O)c(O)c3ccccc23)cc1	112.5*	-1.7	-9.2	9.0	-55.7	-9.7%
CCOC(=O)C1=CN(c2cccc(F)c2)C=C(C(=O)OCC)C1c1cc(OC)c(O)c([N+](=O)[O-])c1	57.1*	/	4.0	23.7	/	-15.9%
SMILES	NSD2 inh	MLL AF4-AF9 inh	PGC1a acetyl inh	Env fusion inh	INS-1E GSIS act	AlphaScreen art
CCN(CC)CCCN(Cc1cc2cc(OC)c(OC)cc2[nH]c1=O)C(=O)Nc1ccccc1	50.9*	/	-7.4	-82.4	/	0.0%
NS(=O)(=O)c1ccc(N=Nc2ccc(=O)[nH]c2O)cc1	109.6*	-1.1	/	-40.8	3.5	-6.2%
CC(=O)c1ccc(Nc2c(C)n(C)n(-c3ccccc3)c2=O)cc1	2.0	-4.4	/	17.5	-7.0	/
Cc1cc(C(F)F)n2ncc(C(=O)NCc3ccccc3)c2n1	-0.8	/	-4.9	-47.0	/	/
CCCCSCc1[nH]c(=O)[nH]c1C(=O)CCCCC(=O)OCC	0.3	/	/	-91.6	33.6	/
COC(=O)C1=C(C)N(Cc2cccc(C(F)(F)F)c2)C(=NCc2ccc3c(c2)OCO3)NC1c1cccc(C(F)(F)F)c1 (centres undefined)	/	6.1	/	18.7	/	/
COC(=O)Cc1[nH]nc2c1C1(C(=O)N(Cc3ccccc3)c3ccccc31)C(C#N)=C(N)O2 (centres undefined)	16.4	/	-1.8	-25.9	/	/
CCc1ccc(NC2=CC(=O)C(=O)c3ccccc32)cc1	9.8	10.4	/	6.3	-14.6	/
C=CCn1cc(/C=N/N2C(=O)C3C4C=CC(C4)C3C2=O)c2ccccc21 (centres undefined)	-0.3	2.3	8.4	-0.8	0.2	/
CC[n+]1c(/C=C/c2ccc(OC(C)=O)c(OC)c2)ccc2ccccc21	19.3	4.2	10.0	-20.7	25.9	/
O=C(O)c1cccc(-n2cccc2/C=C\[N+](=O)[O-])c1	68.7*	-3.9	-6.3	14.1	0.3	-2.5%
Cc1cc(Oc2nc3c(C)cccn3c(=O)c2/C=C(\C#N)S(=O)(=O)c2ccc(Cl)cc2)ccc1Cl	-0.3	/	/	0.4	14.2	/
O=c1[nH]c(CN2CCCCC2)ccc1O	64.8*	-3.5	/	7.4	28.9	0.5%
COc1ccc2cc(C#N)c(SCC(=O)NNC(=O)Cc3ccccc3)nc2c1	-2.2	/	-1.9	-90.2	/	/
COc1ccc(CNC(=O)CCS(=O)(=O)c2ccc3c(c2)NC(=O)C(C)S3)cc1 (centres undefined)	3.9	-3.5	/	5.8	8.5	/
CCCn1c2c(c(O)c(C(=O)NCCCN(CC)CC)c1=O)CCCC2	58.9*	/	-21.6	19.8	/	-9.2%
CCCC1Nc2ccc(C(=O)O)cc2C2C=CCC12 (centres undefined)	92.0*	/	/	/	/	-0.8%
Cc1ccc(NC(=O)CN2C(=O)N/C(=C/c3cc(C)n(-c4cccc(C(=O)O)c4)c3C)C2=O)cc1	76.7*	-6.0	17.2	17.5	-8.5	-15.0%
CN1C(=O)C(CCC(=O)O)NC1=S (centres undefined)	76.7*	-8.4	3.8	9.7	1.5	-0.9%
O=C(OCc1cnc(Cl)s1)c1cccs1	52.2*	0.6	94.3*	-5.4	-3.0	2.5%
CC[n+]1c(/C=C/c2ccc(OC)c(OC)c2)ccc2ccccc21	3.0	0.1	/	-172.7	-0.8	/
CCOc1cccc(C(=O)Nc2ccc(NC(=O)c3cc4ccccc4o3)c(OC)c2)c1	-0.9	-0.1	-6.4	-12.4	12.4	/
Oc1ccc(-c2csc(Nc3cccc4ccccc34)n2)cc1O	50.7*	9.1	/	-3.9	-12.3	-16.9%
O=S(=O)(Nc1cc(Sc2cccc3cccnc23)c(O)c2ccccc12)c1ccccc1	56.4*	13.8	/	/	/	-12.7%
COc1ccc(CCNC(=O)C2CCN(C(=O)c3ccccc3C)CC2)cc1	50.8*	-0.1	9.9	5.7	9.8	-2.0%
N=C1/C(=C\c2ccc(Br)o2)C(=O)N=C2SC(CC(=O)N3CCCCC3)=NN12	66.7*	-14.7	8.9	-66.3	-0.4	-4.5%
O=C(N/N=C/c1cccc2ccccc12)c1ccccc1Cl	-0.6	7.2	/	-10.4	-23.9	/
